Results on 24 compounds are retold here after PubChem BioAssay (NCATS).

The structures appear in SMILES notation. Results filed as inconclusive are left out. Activity calls are given as the source filed them. Calls come from the whole dose curve; as a rule, active = well fitted curve in the direction sought with a large enough effect; inconclusive = small, poorly fitted or top-dose-only effect, or another doubt; inactive = no such curve, though single readings can be large; an effect the other way counts as inactive or inconclusive.

Experiment [1] deals with Cytochrome P450 2D6 (Homo sapiens) (UniProt P10635). Kind of experiment: qHTS for inhibitors of CYP2D6 against the NCATS DSHEA and TCM libraries (AID 1919972). Note: % is set by controls: 0 for no effect and ±100 for the full control effect. In short, it runs like this: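 CYP2D6 enzyme with pro-luciferin substrate in manufacturer buffer (typically 100 mM KPO4), preincubated 15 min RT with substances (most at 19.5 nM upward); NADPH regeneration system (1x) started 30–45 min RT reaction; P450-Glo luminescence read after 30 min; quinidine as intraplate control.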

Experiment [2] addresses Cytochrome P450 2C9 (Homo sapiens) (UniProt P11712). Kind of experiment: qHTS for inhibitors of CYP2C9 against the NCATS DSHEA and TCM libraries (AID 1919973). Note: potency is the fitted concentration of half-maximal effect. An outline of the steps:
(§1)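 Concentration-response screening with isoform-matched pro-luciferin substrates. The CYP reaction was initiated by NADPH regenerating solution and ran 30-45 min in darkness at room temperature.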
On the technique in general: Quantitative high-throughput screening tests each substance at several concentrations.

The nature of experiment [3]: KB-3-1 P-gp reporter qHTS against the NCATS DSHEA and TCM libraries (AID 1919975). Note: 0% is about no effect. In short, it runs like this: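 Parental KB-3-1 human cervical adenocarcinoma cells (500 cells/well, DMEM + 10% FBS) were treated with substances for ~72 h at 37C; viability was read by CellTiter-Glo luminescence.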
The nature of experiment [4]: qHTS Counterscreen for compound interference against the NCATS DSHEA and TCM libraries (AID 1919978). Note: % of control where 0% means no effect. The conditions noted are these: firefly luciferase detection reagent interference, luminescence. In short, it runs like this:
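D-luciferin (1 uM final) or 100 mM potassium phosphate buffer alone was preincubated 15 min at RT with compounds (19.5 nM to 39.8 uM final). Luciferin detection reagent was then added and luminescence read after 30 min at RT.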

Experiment [5] concerns Nanoluciferase (engineered Oplophorus gracilirostris luciferase). Kind of experiment: Primary Nanoluciferase (NLuc) qHTS assay for identification of artifact compounds. (AID 1845222).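 Note: series mostly up to about 54 µM; 0% = DMSO and -100% = no enzyme.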 An outline of the steps: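 Luminescence from secreted NLuc (filtered, 1:55-diluted S16 cell medium) read 5 min after Nano-Glo substrate; compounds preincubated 15 min, RT. Hill fits of inhibition normalized to DMSO and no-enzyme.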

Experiment [6] in a line: Primary redox qHTS assay for identification of artifact compounds. (AID 1845223).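 Note: 0% = DMSO and 100% = reference compound.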 An outline of the steps:
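Redox-cycling detection via DTT (250 uM final) oxidation coupled to Amplex Red (25 uM)/HRP (250 mU/mL) in HBSS. 15 min preincubation plus 30 min after DTT, room temperature. Ex/Em 525/598 nm; 4-parameter Hill fit against DMSO and 10 uM DA3003.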

Experiment [7] addresses Cytochrome P450 3A4 (Homo sapiens) (UniProt P08684). Description: qHTS for inhibitors of CYP3A4 against the NCATS DSHEA and TCM libraries (AID 1919971).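 Note: % is set by controls: 0 for no effect and ±100 for the full control effect; inhibition lowers luminescence from luciferin made by CYP3A4.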 An outline of the steps:
as §1

Experiment [8] addresses Cytochrome P450 2C19 (Homo sapiens) (UniProt P33261). Description: qHTS for inhibitors of CYP2C19 against the NCATS DSHEA and TCM libraries (AID 1919974).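 Note: luminescence from luciferin released by CYP2C19 oxidation of a pro-luciferin substrate.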 Note: potency is the fitted concentration of half-maximal effect. In short, it runs like this: as §1
Experiment [9] addresses Cytochrome P450 1A2 (Homo sapiens) (UniProt P05177). Description: qHTS for inhibitors of CYPIA2 against the NCATS DSHEA and TCM libraries (AID 1919976).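 Note: light from luciferin formed by CYP1A2 from a pro-luciferin substrate; series mostly up to about 37 µM; % is set by controls: 0 for no effect and ±100 for the full control effect.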 An outline of the steps: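 Enzyme and pro-luciferin substrate, or substrate alone as no-enzyme background, are pre-incubated with test samples for 15 min at room temperature. NADPH regeneration system (1x final) initiates a 30-45 min dark reaction; luciferase detection reagent follows before luminescence reading.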

Sequence of Cytochrome P450 3A4 (Homo sapiens) (P08684 whole entry, looked up): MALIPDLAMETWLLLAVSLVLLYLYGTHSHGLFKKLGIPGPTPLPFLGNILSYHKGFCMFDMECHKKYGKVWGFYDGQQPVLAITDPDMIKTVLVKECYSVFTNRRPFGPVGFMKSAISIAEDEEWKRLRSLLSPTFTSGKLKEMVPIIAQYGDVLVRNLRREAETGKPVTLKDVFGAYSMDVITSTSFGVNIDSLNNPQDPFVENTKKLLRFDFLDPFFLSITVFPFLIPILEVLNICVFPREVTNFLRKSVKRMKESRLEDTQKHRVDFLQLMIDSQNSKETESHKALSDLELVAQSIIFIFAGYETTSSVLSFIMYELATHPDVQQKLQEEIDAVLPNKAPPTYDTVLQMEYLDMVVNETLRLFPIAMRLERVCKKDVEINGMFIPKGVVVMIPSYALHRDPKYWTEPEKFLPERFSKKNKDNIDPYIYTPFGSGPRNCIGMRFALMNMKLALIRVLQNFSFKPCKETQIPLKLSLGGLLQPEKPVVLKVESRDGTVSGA
Sequence of Cytochrome P450 2D6 (Homo sapiens) (P10635 whole entry, looked up): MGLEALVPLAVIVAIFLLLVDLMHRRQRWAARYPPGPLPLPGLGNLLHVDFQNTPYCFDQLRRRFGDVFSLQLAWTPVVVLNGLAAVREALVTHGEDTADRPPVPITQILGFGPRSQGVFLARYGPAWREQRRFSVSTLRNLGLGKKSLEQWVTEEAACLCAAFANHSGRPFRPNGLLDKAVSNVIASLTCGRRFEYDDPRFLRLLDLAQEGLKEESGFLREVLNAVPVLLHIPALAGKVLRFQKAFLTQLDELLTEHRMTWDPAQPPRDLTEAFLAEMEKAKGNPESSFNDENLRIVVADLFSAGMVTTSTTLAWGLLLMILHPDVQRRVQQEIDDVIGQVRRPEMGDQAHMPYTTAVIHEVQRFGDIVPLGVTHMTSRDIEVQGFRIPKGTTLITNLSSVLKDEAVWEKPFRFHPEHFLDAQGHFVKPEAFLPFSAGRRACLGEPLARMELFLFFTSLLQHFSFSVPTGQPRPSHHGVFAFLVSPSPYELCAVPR
Sequence of Cytochrome P450 2C9 (Homo sapiens) (P11712 whole entry, looked up, canonical isoform): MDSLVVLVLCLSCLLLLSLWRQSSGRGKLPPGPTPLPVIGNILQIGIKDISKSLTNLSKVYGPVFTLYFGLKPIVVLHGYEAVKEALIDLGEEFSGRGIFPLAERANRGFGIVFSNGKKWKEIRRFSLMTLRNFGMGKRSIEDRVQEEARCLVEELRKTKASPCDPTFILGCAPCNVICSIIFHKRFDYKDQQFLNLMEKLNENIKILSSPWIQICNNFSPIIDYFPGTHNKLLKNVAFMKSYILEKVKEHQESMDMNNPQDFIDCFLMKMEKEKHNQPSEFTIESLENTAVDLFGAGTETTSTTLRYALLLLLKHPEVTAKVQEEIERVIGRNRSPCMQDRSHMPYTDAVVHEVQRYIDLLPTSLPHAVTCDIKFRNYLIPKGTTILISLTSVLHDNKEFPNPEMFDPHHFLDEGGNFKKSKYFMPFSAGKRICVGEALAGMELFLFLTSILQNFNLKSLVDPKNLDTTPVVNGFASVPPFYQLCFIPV
Sequence of Cytochrome P450 2C19 (Homo sapiens) (P33261 whole entry, looked up): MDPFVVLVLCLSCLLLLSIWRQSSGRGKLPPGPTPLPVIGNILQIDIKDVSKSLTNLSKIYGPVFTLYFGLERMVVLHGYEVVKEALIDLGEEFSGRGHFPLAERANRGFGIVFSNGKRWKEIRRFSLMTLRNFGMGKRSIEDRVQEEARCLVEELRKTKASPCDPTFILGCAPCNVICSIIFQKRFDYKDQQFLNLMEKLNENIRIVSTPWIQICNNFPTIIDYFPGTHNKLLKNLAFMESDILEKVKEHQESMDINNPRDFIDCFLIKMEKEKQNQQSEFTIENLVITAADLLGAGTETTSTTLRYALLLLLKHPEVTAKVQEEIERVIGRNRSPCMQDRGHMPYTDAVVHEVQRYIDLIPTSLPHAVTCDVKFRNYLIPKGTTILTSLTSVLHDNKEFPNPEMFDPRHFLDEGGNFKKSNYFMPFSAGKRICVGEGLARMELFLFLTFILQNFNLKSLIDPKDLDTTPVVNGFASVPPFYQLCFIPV
Sequence of Cytochrome P450 1A2 (Homo sapiens) (P05177 whole entry, looked up): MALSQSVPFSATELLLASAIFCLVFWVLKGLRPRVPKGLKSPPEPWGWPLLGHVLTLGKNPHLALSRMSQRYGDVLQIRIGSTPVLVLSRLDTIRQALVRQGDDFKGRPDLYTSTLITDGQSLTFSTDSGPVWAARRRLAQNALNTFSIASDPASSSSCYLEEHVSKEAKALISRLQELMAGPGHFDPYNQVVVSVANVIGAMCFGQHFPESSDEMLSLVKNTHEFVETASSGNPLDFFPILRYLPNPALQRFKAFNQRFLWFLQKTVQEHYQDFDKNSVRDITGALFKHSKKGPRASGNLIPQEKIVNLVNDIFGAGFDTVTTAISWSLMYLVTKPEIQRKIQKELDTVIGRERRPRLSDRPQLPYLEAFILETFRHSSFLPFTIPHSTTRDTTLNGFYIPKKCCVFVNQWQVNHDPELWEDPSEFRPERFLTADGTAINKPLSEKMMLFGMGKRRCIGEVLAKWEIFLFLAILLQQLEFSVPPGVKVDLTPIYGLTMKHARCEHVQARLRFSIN

With `CC1=C(/C=C/C(C)=C/C=C/C(C)=C/CO)C(C)(C)CCC1`, the call in experiment [1] and in experiment [3] was inactive. Moreover, in [2], the Potency is 14.1 µM (active). Moreover, the max response in [4] is 0.358% (inactive).

Regarding `CC1OC(OC2C(C)OC(OC3C(OC(=O)/C=C/c4ccc(O)cc4)C(CO)OC(OC4(COC(=O)/C=C/c5ccc(O)cc5)OC(CO)C(O)C4O)C3OC3OCC(O)(CO)C3O)C(O)C2O)C(O)C(O)C1O` (stereo not drawn), the activity, negative = inhibition in experiment [5] was 0.249% [at 11.6 µM] (inactive). Moreover, in experiment [6], the redox activity (% of DA3003) was -13.7% [at 11.5 µM] (inactive).

Consider `CC(/C=C/[C@]1(O)[C@@]2(C)CO[C@@]1(C)C[C@@H](O)C2)=C\C(=O)O[C@@H]1O[C@H](CO)[C@@H](O)[C@H](O)[C@H]1O`, for which the Potency entry in experiment [5] and in experiment [6] was “inactive” each time.

As for `CCC[C@@H]1C[C@@H](C(=O)N[C@@H]([C@H]2O[C@H](SC)[C@H](OP(=O)(O)O)[C@@H](O)[C@H]2O)[C@H](C)Cl)N(C)C1`, the Potency entry in experiment [6] was “inactive”.

For `Cn1c(=O)cc(N2CCCC(N)C2)n(Cc2ccccc2C#N)c1=O` (stereo not drawn), the Potency entry in experiment [5] and in experiment [6] was “inactive” each time.

Take `COC1C2=C(COC2=O)C2(C)CCCC(C)(CO)C2C1OC(=O)c1ccccc1` (stereo not drawn): the Potency result in experiment [5] and in experiment [6] was “inactive” throughout.

For `C=C1[C@@H]2[C@H]3OC(=O)C(=C)[C@@H]3CC[C@@](C)(O)[C@@H]2C[C@@H]1O[C@@H]1O[C@H](CO)[C@@H](O)[C@H](O)[C@H]1O`, the Potency entry in [5] and in experiment [6] was “inactive” throughout.

For `CC1=CCC(C(C)(C)O)CC1` (stereo not drawn), the result in [7], in [1] and in experiment [3] was inactive. The Potency in experiment [8] was 3.55 µM (active). The max response in experiment [4] was -0.821% (inactive).

As for `CN(C)C/C=C/C(=O)Nc1ccc(C(=O)Nc2cccc(Nc3ncc(Cl)c(-c4c[nH]c5ccccc45)n3)c2)cc1`, the Potency result in experiment [5] and in experiment [6] was “inactive” throughout.

As for `CC(NC(=O)CC(=O)O)c1nc2ccccc2c(=O)[nH]1` (stereo not drawn), the Potency result in experiment [5] and in [6] was “inactive” in each case.

On to `Cc1c(C)c2c(c(C)c1O)CC[C@@](C)(CCC[C@H](C)CCC[C@H](C)CCCC(C)C)O2`, for which the compound was called inactive in experiment [7], in [3] and in experiment [9]. The Potency entry in [2] and in [8] was “inactive” each time. For the same compound, in experiment [4], the max response was -0.537% (inactive).

For the compound `CC1=C(/C=C/C(C)=C/C=C/C(C)=C/C=C/C=C(C)/C=C/C=C(C)/C=C/C2=C(C)CCCC2(C)C)C(C)(C)CCC1`, the compound was called inactive in experiment [7], in [1] and in [3]. Besides, the Potency entry in experiment [2] and in experiment [8] was “inactive” in each case. Besides, the max response in experiment [4] was -3.35% (inactive).

Turning to `CCCCCCCC(=O)O`, the call in experiment [7], in [1], in [3] and in experiment [9] was inactive. In addition, the Potency result in experiment [2] and in experiment [8] was “inactive” throughout. The max response in [4] is 5.32% (inactive).

As for `C=C1C(=O)O[C@H]2[C@H]1[C@@H](OC(=O)C(C)CO)C[C@@]1(C)[C@H](O)CCC(=O)[C@H]21` (stereo partly drawn), the Potency result in experiment [5] and in experiment [6] was “inactive” throughout.

On to `CC1=C2C(=O)O[C@@H](c3ccoc3)[C@]2(C)CCC1`, for which the Potency result in experiment [5] and in experiment [6] was “inactive” each time.

`C=C1[C@@H]2CC[C@@]3(C)[C@H](c4ccoc4)OC(=O)C[C@]13O[C@H]1CC(=O)C(C)(C)[C@H](CC(=O)OC)[C@]12C`: the Potency entry in experiment [5] and in experiment [6] was “inactive” each time.

On to `CC1=CC(=O)CC(C)(C)C1(O)CCC(C)O` (stereo not drawn), for which the Potency entry in experiment [5] and in experiment [6] was “inactive” throughout.

Take `C#C[C@]1(O)CC[C@H]2[C@@H]3CCC4=C/C(=N/O)CC[C@@H]4[C@H]3CC[C@@]21CC`: the Potency entry in experiment [5] and in experiment [6] was “inactive” in each case.

On to `CC(C)Nc1cc(-c2c[nH]c(C(=O)N[C@H](CO)c3cccc(Cl)c3)c2)c(Cl)cn1`, for which the Potency result in [5] and in experiment [6] was “inactive” in each case.

Regarding `CC(C)(O)C1CCC2(C)C3C(O)C4C(C13)C42CO` (stereo not drawn), the Potency result in experiment [5] and in [6] was “inactive” throughout.

For the compound `COC1=CC(=O)C[C@@H](C)[C@]12Oc1cc(OC)cc(OC)c1C2=O`, the Potency result in experiment [5] and in experiment [6] was “inactive” each time.

As for `C=C(C)C1CC2(CO)C(=CC1=O)CCC(O)C2C` (stereo not drawn), the Potency result in [6] is “inactive”.

In the case of `COC(=O)C12C(=O)C(C)=C(O)C1(C)C(C)=CC1C34CCC(OC3=O)C(C)(C)C4CCC12C` (stereo not drawn), the Potency result in experiment [5] and in experiment [6] was “inactive” each time.

As to `OC[C@H]1O[C@@H](OC(CCCCc2ccc(O)cc2)CCc2ccc(O)cc2)[C@H](O[C@@H]2OC[C@](O)(CO)[C@H]2O)[C@@H](O)[C@@H]1O` (stereo partly drawn), in [6], the Potency result is “inactive”.
